{"source": "paper PMC4336329", "about": "(PLoS ONE, 2015)", "note": "The campaign covered roughly 310,000 compounds. About 14,000 (4.5%) showed an effect of 50% or more. The effect is printed as a negative number. For the sample, strong results were picked, then their nearest neighbours and some compounds at random.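 Further: peak tail current of the secondary pulse compared with the same well before compound.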", "data": [{"target": "human ether-à-go-go-related gene (hERG) potassium channel (human, UniProt Q12809)", "sequence (Q12809 whole entry, looked up)": "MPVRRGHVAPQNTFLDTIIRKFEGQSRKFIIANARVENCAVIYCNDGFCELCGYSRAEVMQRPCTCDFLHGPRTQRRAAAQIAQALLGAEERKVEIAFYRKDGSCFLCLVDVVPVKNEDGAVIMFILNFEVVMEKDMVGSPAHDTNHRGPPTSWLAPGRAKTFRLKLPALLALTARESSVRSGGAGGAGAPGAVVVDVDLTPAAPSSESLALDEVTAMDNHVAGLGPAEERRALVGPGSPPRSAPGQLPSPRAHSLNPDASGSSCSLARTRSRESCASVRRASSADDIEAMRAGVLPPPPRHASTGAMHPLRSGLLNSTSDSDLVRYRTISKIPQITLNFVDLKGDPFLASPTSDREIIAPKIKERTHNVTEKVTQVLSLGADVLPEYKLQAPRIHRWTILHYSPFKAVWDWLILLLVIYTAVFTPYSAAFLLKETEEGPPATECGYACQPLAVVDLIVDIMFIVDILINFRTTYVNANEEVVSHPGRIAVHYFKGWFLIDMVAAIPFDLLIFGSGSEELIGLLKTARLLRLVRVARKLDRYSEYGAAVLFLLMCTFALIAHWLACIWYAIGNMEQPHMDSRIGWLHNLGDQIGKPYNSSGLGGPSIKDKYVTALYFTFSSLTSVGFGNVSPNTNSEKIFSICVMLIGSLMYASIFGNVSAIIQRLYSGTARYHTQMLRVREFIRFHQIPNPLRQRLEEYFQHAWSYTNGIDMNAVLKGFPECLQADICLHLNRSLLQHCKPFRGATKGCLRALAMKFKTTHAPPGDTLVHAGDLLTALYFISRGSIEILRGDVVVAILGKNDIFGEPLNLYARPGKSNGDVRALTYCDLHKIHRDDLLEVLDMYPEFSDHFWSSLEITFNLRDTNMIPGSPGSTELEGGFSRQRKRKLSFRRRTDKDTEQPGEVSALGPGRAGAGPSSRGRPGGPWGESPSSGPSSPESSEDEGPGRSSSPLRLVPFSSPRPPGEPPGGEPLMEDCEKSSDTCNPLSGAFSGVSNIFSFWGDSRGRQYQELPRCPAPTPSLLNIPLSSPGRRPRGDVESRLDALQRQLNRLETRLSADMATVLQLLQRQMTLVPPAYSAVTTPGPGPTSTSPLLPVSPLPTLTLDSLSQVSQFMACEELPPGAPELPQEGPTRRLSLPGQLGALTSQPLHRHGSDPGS", "test": "primary screen, population patch clamp on CHO cells stably expressing hERG; higher = less effect of the substance", "units": {"hERG current change (%, negative = inhibition) at 10uM": "%"}, "values": [{"smiles": "COCc1nnc(NC(=O)CCCOc2ccccc2OC)s1", "hERG current change (%, negative = inhibition) at 10uM": 9.6}, {"smiles": "CCN(CC(=O)Nc1ccccc1C(F)(F)F)C(=O)CCc1nc2ccccc2c(=O)[nH]1", "hERG current change (%, negative = inhibition) at 10uM": 12.5}, {"smiles": "CN1CC(C(=O)c2cccs2)C(c2ccc(Cl)cc2)C1", "note": "(stereo not drawn)", "hERG current change (%, negative = inhibition) at 10uM": -49.2}, {"smiles": "CCCCNC(=O)c1ccc(N2CCC3(CC2)OCCO3)c([N+](=O)[O-])c1", "hERG current change (%, negative = inhibition) at 10uM": -22.2}, {"smiles": "CCCC(=O)N(c1ccc(C(=O)O)cc1)c1nc(-c2ccccc2)c(C)s1", "hERG current change (%, negative = inhibition) at 10uM": 14.2}, {"smiles": "CN(C)CCCN(C(=O)c1nc2ccccc2s1)c1nc2ccc(F)cc2s1.Cl", "hERG current change (%, negative = inhibition) at 10uM": 4.17}, {"smiles": "Fc1ccc(NC(=S)NC2CC3CCCC(C2)N3Cc2cccs2)cc1", "note": "(stereo not drawn)", "hERG current change (%, negative = inhibition) at 10uM": -59.5}, {"smiles": "CCC(=O)N1COC[C@@H]1Cc1ccccc1", "hERG current change (%, negative = inhibition) at 10uM": 25.4}, {"smiles": "CCN1CCN(Cc2ccc(NC(=O)Nc3ccc(OC)cc3)cc2)CC1", "hERG current change (%, negative = inhibition) at 10uM": -7.9}, {"smiles": "Cc1c(NC(=O)CSc2ncnc3ccccc23)c(=O)n(-c2ccccc2)n1C", "hERG current change (%, negative = inhibition) at 10uM": -38.8}, {"smiles": "CC(C)NS(=O)(=O)c1ccc(NC(=O)C(C)OC(=O)CCC2CCCC2)cc1", "note": "(stereo not drawn)", "hERG current change (%, negative = inhibition) at 10uM": 7.06}, {"smiles": "CC(NC(=O)c1ccco1)C1CCCO1", "note": "(stereo not drawn)", "hERG current change (%, negative = inhibition) at 10uM": -12.7}, {"smiles": "COc1ccc(CNC(=O)C2(CC3CC(c4ccccc4)=NO3)CCN(C(=O)OC(C)(C)C)CC2)cc1", "note": "(stereo not drawn)", "hERG current change (%, negative = inhibition) at 10uM": -30.5}, {"smiles": "Cc1ccc(C2Nc3ccccc3NC3=C2C(=O)CC(C)(C)C3)c(O)c1", "note": "(stereo not drawn)", "hERG current change (%, negative = inhibition) at 10uM": 3.15}, {"smiles": "O=C(COc1ccccc1)NC1CCCc2ccccc21", "note": "(stereo not drawn)", "hERG current change (%, negative = inhibition) at 10uM": -19.3}, {"smiles": "Cc1ccccc1NC(=O)NCC1CCN(Cc2cccc(Cl)c2)CC1", "hERG current change (%, negative = inhibition) at 10uM": -60}, {"smiles": "O=C(CCCNC(=O)/C(=C\\c1ccc(F)cc1)NC(=O)c1ccccc1)OCc1ccccc1", "hERG current change (%, negative = inhibition) at 10uM": -77.1}, {"smiles": "COc1ccc(-n2nc(C(=O)NCC(=O)N3CCN(c4cccc(Cl)c4)CC3)c3ccccc3c2=O)c(OC)c1", "hERG current change (%, negative = inhibition) at 10uM": -2.74}, {"smiles": "N#Cc1ccc(-c2ccc(F)cc2)nc1SCC(=O)Nc1sc2c(c1C#N)CCC2", "hERG current change (%, negative = inhibition) at 10uM": 4.57}, {"smiles": "CCN1CCc2c(sc(NC(=S)NC(=O)c3ccco3)c2C(N)=O)C1", "hERG current change (%, negative = inhibition) at 10uM": 2.95}, {"smiles": "Cc1ccsc1-c1nc(CN2C[C@@H](C)O[C@@H](C)C2)c(C)o1", "hERG current change (%, negative = inhibition) at 10uM": 17.5}, {"smiles": "CC(NC(=O)c1cc([N+](=O)[O-])cc([N+](=O)[O-])c1)c1ccc(-n2ccnc2)cc1", "note": "(stereo not drawn)", "hERG current change (%, negative = inhibition) at 10uM": -73.5}, {"smiles": "O=C(COc1ccc(Br)cc1)NCc1ccccn1", "hERG current change (%, negative = inhibition) at 10uM": -8.53}, {"smiles": "Cc1ccc2nc3c(cc(C(=O)NC4CCCCC4)c(=N)n3C3CCCCC3)c(=O)n2c1", "hERG current change (%, negative = inhibition) at 10uM": -74.7}, {"smiles": "COc1ccc(N2CCN(C(CNC(=O)Oc3ccccc3)c3cccnc3)CC2)cc1", "note": "(stereo not drawn)", "hERG current change (%, negative = inhibition) at 10uM": -27.5}, {"smiles": "Cc1ccc(Cn2cc(/C=C/C(=O)O)c(-c3ccccc3)n2)cc1", "hERG current change (%, negative = inhibition) at 10uM": 6.77}, {"smiles": "CC(=O)N1CCN(c2ccc(Oc3ccc([N+](=O)[O-])c(C(F)(F)F)c3)cc2)CC1", "hERG current change (%, negative = inhibition) at 10uM": -59.9}, {"smiles": "Cc1c(Cl)ccc(S(=O)(=O)Nc2cccnc2)c1Cl", "hERG current change (%, negative = inhibition) at 10uM": 13.6}, {"smiles": "O=C(Nc1nc2n(n1)C(c1ccc(Cl)cc1)CC(c1ccc(Cl)cc1)N2)c1ccco1", "note": "(stereo not drawn)", "hERG current change (%, negative = inhibition) at 10uM": -38.3}, {"smiles": "CC1CCC(C(C)C)C(OC(=O)C[n+]2cc(-c3ccc(Cl)cc3)n3c2CCC3)C1.[Cl-]", "note": "(stereo not drawn)", "hERG current change (%, negative = inhibition) at 10uM": -77.1}, {"smiles": "Cc1cc(NC(=O)CSc2nc3ccccc3n2CC(C)C)no1", "hERG current change (%, negative = inhibition) at 10uM": 19.2}, {"smiles": "Cc1cc(C)nc(N2CCC(C(=O)NCc3ccco3)CC2)n1", "hERG current change (%, negative = inhibition) at 10uM": -1.73}, {"smiles": "CC(=O)N/C(=C\\c1ccc(C)o1)C(=O)NCc1ccccc1", "hERG current change (%, negative = inhibition) at 10uM": 21.8}, {"smiles": "Cn1c(=O)[nH]c(=O)c2c1nc(CN1CCOCC1)n2Cc1ccccc1", "hERG current change (%, negative = inhibition) at 10uM": -15.7}, {"smiles": "Cc1cc(=O)[nH]c(SCC(=O)Nc2ccc(S(=O)(=O)N3CCOCC3)cc2)n1", "hERG current change (%, negative = inhibition) at 10uM": -3.3}, {"smiles": "CC(Oc1ccc(F)cc1)C(=O)Nc1cc(S(=O)(=O)N2CCOCC2)ccc1N1CCCC1", "note": "(stereo not drawn)", "hERG current change (%, negative = inhibition) at 10uM": 13.7}, {"smiles": "Cc1ccc(CCN2C(Nc3ccccc3)=NC[C@@H]2C)cc1", "hERG current change (%, negative = inhibition) at 10uM": -35.9}, {"smiles": "Nc1ncc([N+](=O)[O-])cc1S(=O)(=O)c1ccccc1", "hERG current change (%, negative = inhibition) at 10uM": 8.32}, {"smiles": "O=C(COc1cccc2c1CCN(Cc1ccc(Br)cc1)C2=O)N1CCOCC1", "hERG current change (%, negative = inhibition) at 10uM": -58.4}, {"smiles": "COc1ccc(S(=O)(=O)NCc2ccncc2)cc1NC(=O)c1ccccc1", "hERG current change (%, negative = inhibition) at 10uM": -34.7}, {"smiles": "CC(C)C1N=C2c3ccccc3N=C(SCc3cc(=O)n4cc(Cl)ccc4n3)N2C1=O", "note": "(stereo not drawn)", "hERG current change (%, negative = inhibition) at 10uM": -67}, {"smiles": "COc1ccc(C2=NC(C)(C)Cc3cc(OC)c(OC)cc32)cc1", "hERG current change (%, negative = inhibition) at 10uM": -44}]}]}
